Screens (PubChem BioAssay)
IDE exosite inh: displaces the probe from the exo-site of human IDE; P14735; purified IDE, FL-6b probe fluorescence polarization; hits give low values; z-score at 20 µM; 6.3% of 17,000 active; AID 1259349;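 active = z-score of -3 or lower, meaning strong loss of probe binding signal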;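 also: His-tagged human IDE residues 42-1019 made in E. coli with 30 nM FL-6b probe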
Target sequence (P14735 42-1019 limits assumed): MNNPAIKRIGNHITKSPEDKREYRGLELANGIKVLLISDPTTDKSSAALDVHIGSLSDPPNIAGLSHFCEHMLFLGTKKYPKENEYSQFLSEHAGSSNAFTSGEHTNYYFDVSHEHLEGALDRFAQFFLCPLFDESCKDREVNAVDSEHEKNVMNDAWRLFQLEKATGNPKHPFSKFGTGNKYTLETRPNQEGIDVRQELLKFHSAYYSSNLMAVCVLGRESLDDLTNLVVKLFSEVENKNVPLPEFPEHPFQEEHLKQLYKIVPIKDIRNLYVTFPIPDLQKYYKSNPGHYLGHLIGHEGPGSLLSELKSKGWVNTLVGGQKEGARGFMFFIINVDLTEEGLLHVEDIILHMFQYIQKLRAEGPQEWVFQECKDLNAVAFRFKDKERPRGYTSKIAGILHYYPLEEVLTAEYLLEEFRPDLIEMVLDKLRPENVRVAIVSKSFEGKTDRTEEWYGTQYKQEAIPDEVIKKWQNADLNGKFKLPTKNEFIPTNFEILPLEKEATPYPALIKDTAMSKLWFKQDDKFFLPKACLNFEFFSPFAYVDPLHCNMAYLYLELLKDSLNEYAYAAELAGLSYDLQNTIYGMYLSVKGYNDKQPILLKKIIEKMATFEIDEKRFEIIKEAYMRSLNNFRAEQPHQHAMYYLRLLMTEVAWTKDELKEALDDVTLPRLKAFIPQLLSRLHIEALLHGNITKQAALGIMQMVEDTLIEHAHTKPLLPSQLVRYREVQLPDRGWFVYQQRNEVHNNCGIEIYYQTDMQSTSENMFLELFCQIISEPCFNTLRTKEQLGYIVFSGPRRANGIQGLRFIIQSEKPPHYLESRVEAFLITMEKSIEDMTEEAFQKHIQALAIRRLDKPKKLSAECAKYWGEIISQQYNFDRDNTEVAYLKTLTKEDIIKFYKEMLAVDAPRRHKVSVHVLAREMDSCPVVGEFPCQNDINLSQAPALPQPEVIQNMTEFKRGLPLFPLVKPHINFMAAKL
* hit, by the source's call. The sample as a whole holds a higher share of hits than the screen did.

SMILES	IDE exosite inh
Cc1cccc(-c2ccc([C@@H]3[C@@H]4CN(C(=O)CN(C)C)C[C@H]3N4)cc2)c1	0.22
C/C=C/c1ccc([C@H]2[C@@H](CO)N3CCCCN(C)C[C@H]23)cc1	0.65
COc1cccc(-c2ccc([C@@H]3[C@@H](CO)N4C(=O)CN(C(=O)C5CCOCC5)C[C@H]34)cc2)c1	-2.4
O=C(C[C@H]1C=C[C@@H](NC(=O)c2ccncc2)[C@H](CO)O1)NCC1CC1	0.15
C/C=C/c1ccc([C@@H]2[C@H](CO)N3C(=O)CN(C(=O)c4ccncc4)C[C@@H]23)cc1	0.7
C/C=C/c1ccc(C2[C@@H]3CN(C(=O)CN4CCOCC4)C[C@H]2N3)cc1 (stereo not given in full)	1.1
CCCC#Cc1ccc([C@@H]2[C@H]3CN(Cc4cncnc4)CCCCN3[C@H]2CO)cc1	2.9
CN1CCCCN2[C@H](CO)[C@@H](c3ccc(C#Cc4ccccc4F)cc3)[C@H]2C1	-4.7*
CC(=O)N1[C@H](CO)[C@@H](c2ccccc2)C12CN(Cc1ccc(Cl)cc1)C2	0.024
N#C[C@@H]1[C@@H](c2ccc(C3=CCCCC3)cc2)[C@H](CO)N1S(=O)(=O)c1ccccc1	0.44
CCC(=O)N1CC(=O)N2[C@H](CO)[C@H](c3ccc(C#Cc4cccc(F)c4)cc3)[C@@H]2C1	-7*
N#C[C@H]1[C@H](c2ccc(C#Cc3ccc(F)cc3)cc2)[C@H](CO)N1C(=O)C1CCCC1	4
O=C(Nc1ccccc1)N1CCCCN2[C@H](CO)[C@@H](c3ccc(C#Cc4ccccc4)cc3)[C@H]2C1	3.2
C/C=C/c1ccc([C@H]2[C@H]3CN(Cc4ccc(C(=O)OC)cc4)CC(=O)N3[C@H]2CO)cc1	1.5
C[C@H](CO)N1C[C@H](C)[C@@H](CN(C)Cc2ccc(C(=O)Nc3ccccc3N)cc2)Oc2ccc(NC(=O)Cn3cnnn3)cc2C1=O	1
COc1ccccc1NC(=O)N1CCCCN2[C@H](C1)[C@H](c1ccc(-c3cccc(F)c3)cc1)[C@@H]2CO	4.6
CN1C(=O)c2cc(NC(=O)Nc3ccc(Cl)cc3)ccc2OC[C@H]2O[C@@H](CC(=O)NCCN3CCCCC3)CC[C@H]21	0.06
N#C[C@H]1[C@H](c2ccccc2-c2ccccc2F)[C@H](CO)N1C(=O)c1ccccn1	1.6
O=C(Nc1cccc(F)c1)N1C[C@H]2[C@@H](c3ccccc31)[C@@H](CO)N2C(=O)Cc1ccccn1	0.91
Cc1cccc(-c2ccc([C@@H]3[C@H]4CN(C(=O)c5ccc6c(c5)OCO6)CCCCN4[C@H]3CO)cc2)c1	1.5
Cn1cnc(S(=O)(=O)N2CCCCN3[C@H](CO)[C@H](c4ccc(-c5cccc(F)c5)cc4)[C@@H]3C2)c1	2.5
C[C@@H]1CN([C@H](C)CO)C(=O)c2cc(NC(=O)Nc3cccc4ccccc34)ccc2O[C@@H](C)CCCCO[C@H]1CN(C)S(=O)(=O)c1cn(C)cn1	-1.4
COc1cccc(-c2ccc([C@H]3[C@H](CO)N4C(=O)CN(C(=O)C5CC5)C[C@@H]34)cc2)c1	-7.5*
COc1ccccc1-c1ccc([C@H]2[C@H](CO)N3CCCCN(C(=O)c4cccnc4)C[C@@H]23)cc1	-1.3
COc1cccc(C#Cc2ccc([C@H]3[C@@H](CO)N4C(=O)CN(C(=O)C5CC5)C[C@H]34)cc2)c1	-9.5*
SMILES	IDE exosite inh
OC[C@@H]1[C@H](c2ccc(C#CC3CCCC3)cc2)[C@H]2CN(CCC(F)(F)F)CCCCN12	2.5
COc1cccc(C#Cc2ccc([C@@H]3[C@@H](CO)N4C(=O)CN(C(=O)C5CC5)C[C@@H]34)cc2)c1	-1
Cc1cccc(-c2ccc([C@H]3[C@@H](CO)N4C(=O)CN(C(=O)NC5CCCCC5)C[C@@H]34)cc2)c1	-10*
O=C(Cc1ccccc1)N1CC(=O)N2[C@@H](CO)[C@@H](c3ccc(C#Cc4ccccc4)cc3)[C@@H]2C1	0.82
O=C(c1cccnc1)N1CCCCN2[C@H](C1)[C@H](c1ccc(C#Cc3ccccn3)cc1)[C@@H]2CO	-5.5*
CCS(=O)(=O)N1CC(=O)N2[C@H](CO)[C@@H](c3ccc(C#CCC4CCCC4)cc3)[C@H]2C1	1.6
O=C(Cc1cccnc1)N1CC(=O)N2[C@H](CO)[C@H](c3ccc(/C=C/c4ccccc4)cc3)[C@@H]2C1	-5.1*
COCC(=O)N1CC(=O)N2[C@H](CO)[C@@H](c3ccc(C#CC4CC4)cc3)[C@H]2C1	0.089
O=C(C1CC1)N1CC(=O)N2[C@H](C1)[C@@H](c1ccc(-c3ccccc3F)cc1)[C@@H]2CO	-8.1*
C[C@@H]1C(=O)N[C@H](c2ccccc2)CC=CC[C@H](C)Oc2ccccc2C(=O)N1C (mixture of isomers)	-0.28
O=C(C1CCC1)N1CC(=O)N2[C@@H](CO)[C@@H](c3ccc(-c4cccnc4)cc3)[C@@H]2C1	-0.57
O=C(N[C@@H]1CC[C@@H](CCn2cc(-c3ccccc3F)nn2)O[C@H]1CO)c1ccc2c(c1)OCO2	1.6
CC(=O)N1[C@H](CO)[C@H](c2ccc(-c3cccnc3)cc2)[C@@H]1CNC(=O)C1CC1	0.098
COc1cccc(C#Cc2ccc([C@H]3[C@@H](CO)N4C(=O)CN(C(=O)Cc5cccnc5)C[C@H]34)cc2)c1	-2
